TDP1 cell noCPT = qHTS for Inhibitors of human tyrosyl-DNA phosphodiesterase 1 (TDP1): qHTS in cells in absence of CPT | DT40 Tdp1-/- hTDP1 cells, no CPT, ATP luminescence, 48 h | Potency, µM (series often up to 46.2 µM), without a hit: top-dose activity change, negative = growth inhibition, hits mostly inhibitors | hit rate 15% among 420,000 | AID 686978, 2013; also: nearly all actives have a fitted effect of over 55% in size
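Compound effects on proliferation are scored in DT40 Tdp1-/-;hTDP1 cells in the absence of CPT. ATP levels (CellTiter-Glo luminescence) are recorded after a ≥48 hr, 37 °C incubation.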
TDP1 block = qHTS Assay for Inhibitors of Tyrosyl-DNA Phosphodiesterase (TDP1) | Potency, µM (highest dose often 130 µM), for inactives: top-dose activity change, negative = inhibition, hits mostly inhibitors | recombinant TDP1, AlphaScreen DNA substrate cleavage | Tyrosyl-DNA phosphodiesterase 1 (Homo sapiens), Q9NUW8 | hit rate 0.28% among 350,000 | AID 485290, 2010; also: nearly all actives have a fitted effect of over 40% in size
Target sequence (Q9NUW8 whole entry, looked up): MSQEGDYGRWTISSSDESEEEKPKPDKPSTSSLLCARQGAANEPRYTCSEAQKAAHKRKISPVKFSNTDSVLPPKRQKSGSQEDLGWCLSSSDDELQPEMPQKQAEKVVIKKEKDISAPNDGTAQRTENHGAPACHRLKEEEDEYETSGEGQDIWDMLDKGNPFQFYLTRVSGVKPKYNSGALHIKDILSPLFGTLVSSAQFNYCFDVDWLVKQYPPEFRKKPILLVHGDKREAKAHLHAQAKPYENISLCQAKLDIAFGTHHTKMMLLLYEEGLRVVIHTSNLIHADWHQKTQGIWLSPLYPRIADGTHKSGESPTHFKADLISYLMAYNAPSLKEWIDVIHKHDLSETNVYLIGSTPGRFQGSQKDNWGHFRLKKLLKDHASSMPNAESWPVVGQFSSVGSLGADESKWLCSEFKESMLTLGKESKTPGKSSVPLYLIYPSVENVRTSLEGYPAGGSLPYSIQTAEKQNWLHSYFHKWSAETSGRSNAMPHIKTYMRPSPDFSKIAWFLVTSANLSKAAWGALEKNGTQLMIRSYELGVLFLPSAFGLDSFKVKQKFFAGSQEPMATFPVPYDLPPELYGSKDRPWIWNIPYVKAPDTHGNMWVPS
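Here, a 5' biotin and 3' phosphotyrosine-FITC DNA oligonucleotide reports Tdp1 activity: intact substrate bridges AlphaScreen beads, while cleavage leaves a 3' phosphate and drops signal. All incubations at room temperature.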
Gal4-VP16 FLuc = VP16 counterscreen qHTS for inhibitors of ROR gamma transcriptional activity; Drosophila S2 Gal4-VP16 UAS-luciferase, luminescence, 20 h; Potency, µM (series often up to 53.6 µM), inactives show at the highest dose activity, negative = inhibition, actives largely listed as inhibitors; hit rate 3.5% among 310,000; AID 2546, 2010;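 also: Gal4-VP16 expression switched on by copper sulfate through the metallothionein promoter; nearly all actives have a fitted effect of over 50% in size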
DT40 TDP1 CPT = qHTS for Inhibitors of human tyrosyl-DNA phosphodiesterase 1 (TDP1): qHTS in cells in presence of CPT; AID 686979, 2013; chicken DT40 Tdp1-/-;hTDP1 cells + 20 nM CPT, ATP luminescence, 48 h; Potency, µM (titrated, usually from 46.2 µM), without a hit: at the highest dose activity change, negative = growth inhibition, usual class: inhibitors; hit rate 12% among 420,000; also: nearly all actives have a fitted effect of over 55% in size
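Chicken DT40 Tdp1-/- cells stably complemented with human TDP1 were seeded at 400 cells/well in medium containing 20 nM camptothecin, exposed to pin-transferred compounds, and grown at 37 °C for at least 48 hr. Viability was read as ATP luminescence.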
RORgamma inh = qHTS for inhibitors of ROR gamma transcriptional activity | Nuclear receptor ROR-gamma (Mus musculus), P51450 | Drosophila S2 Gal4-RORgamma UAS-luciferase reporter, 20 h | Potency, µM (highest dose often 53.6 µM), for the others: at the top dose activity change, negative = inhibition, most hits filed as inhibitors | hit rate 5.4% among 310,000 | AID 2551, 2010; also: nearly all actives have a fitted effect of over 60% in size
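ROR gamma transcriptional activity was tracked as Gal4-UAS luciferase output in stably transfected Drosophila Schneider cells, with compound added 1 hr before 700 uM copper sulfate induction and a 20 hr ambient-temperature incubation.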
Starred values were filed as active, the others as inactive; ? = inconclusive; . = no result given; [ ] = remark or other dose. The list is not random: actives were taken first. Their share in the collection is about 19%. Calls follow the shape of the dose curve; as a rule, active = well fitted curve in the direction sought with a large enough effect; inconclusive = small, poorly fitted or top-dose-only effect, or another doubt; inactive = no such curve, though single readings can be large; an effect the other way counts as inactive or inconclusive. % is scaled to controls: 0 for no effect and ±100 for the full control effect; potency is read from the fitted curve at half-maximal effect.

SMILES	TDP1 cell noCPT	TDP1 block	Gal4-VP16 FLuc	DT40 TDP1 CPT	RORgamma inh
CN(Cc1ccccc1)C(=O)c1ccc2sc([C@@H]3O[C@H](CO)[C@H](O)[C@H](O)[C@H]3O)nc2c1	3.2%	.	.	4.4%	.
COc1cccc(C(=O)Nc2ccc3nc(SCC(=O)N4CCc5ccccc54)sc3c2)c1	4.61µM*	1.6%	.	3.26µM*	.
Cc1ccc(CN(Cc2ccco2)C(=S)NCC(=O)NC2CC2)cc1	-0.5%	4.9%	13.7%	8.0%	9.6%
CC1CCN(CCCn2c(=S)[nH]c3ccccc3c2=O)CC1	-28.5%	4.7%	7.9%	-5.2%	-32.8%
CCOC(=O)C1CCN(C(=S)Nc2ccc(CC)cc2)CC1	6.8%	4.9%	?	28.0%	11.2µM*
c1ccc2c(N3CCOCC3)nc(N3CCOCC3)nc2c1	?	-5.5%	-7.9%	?	8.7%
CCC(=O)N1CCN(c2nc(CC)nc3sc4c(c23)CCCC4)CC1	?	3.1%	1.0%	-26.9%	13.0%
O=C(NCCCO)/C(=C\c1cn(-c2ccccc2)nc1-c1cccnc1)NC(=O)c1ccccc1	-27.8%	7.7%	-6.7%	-12.0%	16.9%
CC(=O)Nc1ccc(C(=O)Nc2ccc3c(c2)OCO3)cc1	1.9%	7.1%	-4.5%	-3.1%	?
CC(NS(=O)(=O)c1ccc(Cl)cc1)C(=O)OCC(=O)Nc1ccc(N(C)C)cc1 (stereo not given)	-20.0%	7.8%	.	?	.
COC(=O)c1ccc(C(=O)NC2CCCc3c2cnn3-c2ccc(C)c(C)c2)cc1 (stereo not given)	1.03µM*	3.3%[56.1 µM]	?	1.3µM*	?
COc1ccc2c(C)c(C(=O)O)oc2c1	-7.5%	3.0%	-4.1%	-1.4%	12.0%
Cn1ncc2c(Nc3ccc(Cl)c(Cl)c3)ncnc21	?	0.0%	-1.9%	?	?
Cc1cc(C)cc(NC(=S)N2CCC(NC(=O)C3CCCCC3)CC2)c1	0.8%	-1.6%	2.1%	-11.2%	0.8%
C/C(=N\NC(=O)C(N)=O)c1cccc([N+](=O)[O-])c1	3.7%	-8.2%	-3.9%	-28.9%	-0.5%
CCOC(=O)/C(=N\Nc1ccc(Cl)cc1)Sc1nnc(-c2ccc(OC)cc2)n1C	-12.5%	0.0%	6.31µM*	-17.4%	4.47µM*
CC(C(=O)NC(=O)NC1CCCCC1)N1CCN(C(c2ccccc2)c2ccccc2)CC1 (stereo not given)	14.6µM*	1.0%	10.8%	23.1µM*	6.1%
O=C(NCc1ccncc1)Nc1cc(Cl)ccc1Cl	6.5%	-9.7%	-8.9%	-2.9%	3.7%
Cc1cccn2c(=O)c3cc(C(=O)NC4CCCC4)c(=N)n(CCCN4CCOCC4)c3nc12	?	-6.7%	-19.3%	?	-7.2%
CCOC(=O)c1cnc(-n2nc(C)cc2C)nc1NC1CCCCC1	5.17µM*	5.2%	1.12µM*	4.61µM*	0.355µM*
Cc1ccc(C(=O)N/C(=C/c2ccc(-c3cccc([N+](=O)[O-])c3)o2)C(=O)NC(C)C)cc1	?	9.2%	4.1%	?	?
Brc1cccc(OCCN2CCc3ccccc3C2)c1	?	2.9%	-9.2%	?	28.1%
N#Cc1ccc(C(=O)NC23CC4CC(CC(C4)C2)C3)cc1	-14.6%	.	3.1%	2.8%	0.5%
COc1ccc(-c2nn3c(=O)c(C)nnc3s2)cc1	11.0%	.	-3.2%	-3.3%	12.6%
CN(C)c1ccccc1-c1cc(NC=O)c2ncc(-c3cccc(C(F)(F)F)c3)n2c1	23.1µM*	.	.	?	.
SMILES	TDP1 cell noCPT	TDP1 block	Gal4-VP16 FLuc	DT40 TDP1 CPT	RORgamma inh
CCOC(=O)c1c(C)[nH]c(CCC(=O)Nc2ccc(N(CC)CC)cc2C)c1C	?	2.7%	.	13µM*	.
c1csc(-c2nc3c4ccccc4c4ccccc4c3[nH]2)c1	?	5.0%	?	20.6µM*	?
O=C(c1ccccc1-n1cccn1)N1CCOc2ccc(CN3CCOCC3)cc2C1	-22.2%	.	.	12.4%[9.04 µM]	.
COc1ccc(OC)c2sc(N3CCN(C(=O)CCS(=O)(=O)c4ccc(F)cc4)CC3)nc12	20.6µM*	0.0%	.	18.4µM*	.
COc1ccc(CNC(=O)CSc2nc(-c3ccc(OC)cc3)cc(C(F)(F)F)n2)cc1	-16.6%	3.2%	.	-20.1%	.
CC(C)c1cc(C(=O)NNC(=S)NCc2ccco2)c(O)c(C(C)C)c1	?	-3.0%	?	?	12.6µM*
CC1(C(=O)NS(=O)(=O)c2cccc(C#N)c2)CCN1C(=O)c1ccc(C2CCCCC2)cc1 (stereo not given)	-15.0%	.	.	-22.4%	.
CC(=O)Nc1ccc(S(=O)(=O)Nc2ccc3c(c2)C(=O)OC3)cc1	.	0.0%	11.2µM*	.	?
CO[C@H]1CN(C)C(=O)c2cc(NS(=O)(=O)c3ccccc3)ccc2OC[C@@H](C)N(Cc2ccccn2)C[C@@H]1C	3.7%	.	.	6.0%	.
CCCCCCSc1cccc(-c2nc3ccc(Cl)cn3c2NCCCC)c1	13µM*	.	.	16.4µM*	.
CS(=O)(=O)Nc1ccc(C2=NN(C(=O)c3ccco3)C(c3ccc(F)cc3)C2)cc1 (stereo not given)	16.4µM*	5.8%	?	-29.5%	?
CC(C)c1ccc(NC(=O)C2CCCN(S(=O)(=O)c3cccc4cccnc34)C2)cc1 (stereo not given)	16.4µM*	11.5%	.	16.4µM*	.
Cc1ccc([C@@H]2[C@@H]3C(=O)N(c4ccccc4)C(=O)[C@@H]3[C@]3(Cc4ccccc4)C(=O)N(CC4CC4)CC(=O)N23)o1	13.0%	.	0.7%	-4.3%	-3.9%
O=C(CCc1nc2ccccc2c(=O)[nH]1)NCCN1C(=O)S/C(=C\c2ccc(Cl)cc2Cl)C1=O	4.61µM*	1.9%[0.505 µM]	.	8.2µM*	.

High-throughput results from PubChem BioAssay.
